This is a sample that favours compounds with a hit; in the whole collection about 10% have one here.
ALDH1A1 block = qHTS Assay for Inhibitors of Aldehyde Dehydrogenase 1 (ALDH1A1). Potency, µM (doses to about 75.3 µM), for inactives: top-dose activity, negative = inhibition, hits mostly inhibitors. Purified ALDH1A1, NADH fluorescence, propionaldehyde substrate. 220,000 tested, 7.3% active. Aldehyde dehydrogenase 1A1 (Homo sapiens), P00352; active = well fitted inhibition curve with a large enough effect, not every such curve was filed as active; inconclusive = small, poorly fitted or top-dose-only effect, or another doubt; inactive = no such curve, though single readings can be large or run the other way;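 also: potency is read from the fitted curve at half-maximal effect; plate controls were no enzyme wells and a reference inhibitor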
HPGD inh = qHTS Assay for Inhibitors of HPGD (15-Hydroxyprostaglandin Dehydrogenase) | 15-hydroxyprostaglandin dehydrogenase [NAD(+)] (Homo sapiens), P15428 | purified HPGD, NADH fluorescence kinetic, PGE2 substrate | Potency, µM, for inactives: top-dose activity change, negative = inhibition, actives largely listed as inhibitors | 150,000 tested, 4.3% active | AID 894, 2007; active = well fitted inhibition curve with a large enough effect, not every such curve was filed as active; inconclusive = small, poorly fitted or top-dose-only effect, or another doubt; inactive = no such curve, though single readings can be large or run the other way; also: potency is read from the fitted curve at half-maximal effect
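NADH formation kinetics: reaction with 30 uM PGE2 and 1 mM NAD+ (final), 20 nM enzyme, Tris-HCl pH 8 with Tween 20, after 15 min compound preincubation at room temperature. Fluorescence change, last versus first of five reads.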
12-hLO inh = qHTS Assay for Inhibitors of 12-hLO (12-human lipoxygenase); Polyunsaturated fatty acid lipoxygenase ALOX12 (Homo sapiens), P18054; purified 12-hLO, xylenol orange hydroperoxide absorbance; Potency, µM (top dose mostly 57.1 µM), without a hit: top-dose activity change, negative = inhibition, actives largely listed as inhibitors; 150,000 tested, 0.12% active; also: potency is read from the fitted curve at half-maximal effect; nearly all actives have a fitted effect of over 55% in size
Target sequence (P18054 whole entry, looked up): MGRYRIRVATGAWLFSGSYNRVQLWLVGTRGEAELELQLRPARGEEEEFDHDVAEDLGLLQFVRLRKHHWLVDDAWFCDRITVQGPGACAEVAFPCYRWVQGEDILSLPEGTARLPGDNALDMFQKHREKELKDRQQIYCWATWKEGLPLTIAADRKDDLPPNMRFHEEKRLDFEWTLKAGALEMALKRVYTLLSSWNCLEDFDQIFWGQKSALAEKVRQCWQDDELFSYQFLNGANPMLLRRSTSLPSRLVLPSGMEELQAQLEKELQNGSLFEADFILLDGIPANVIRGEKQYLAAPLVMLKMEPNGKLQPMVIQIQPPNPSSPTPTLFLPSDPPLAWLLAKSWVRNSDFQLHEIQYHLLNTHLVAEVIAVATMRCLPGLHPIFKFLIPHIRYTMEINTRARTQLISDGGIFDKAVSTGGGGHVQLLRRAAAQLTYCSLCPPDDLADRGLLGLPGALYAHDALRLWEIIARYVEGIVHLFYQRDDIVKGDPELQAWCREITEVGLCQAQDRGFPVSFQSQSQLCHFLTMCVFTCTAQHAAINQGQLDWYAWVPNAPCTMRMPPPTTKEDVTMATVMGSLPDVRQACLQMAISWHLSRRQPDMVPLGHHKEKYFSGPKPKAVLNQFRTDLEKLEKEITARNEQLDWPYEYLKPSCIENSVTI
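Hydroperoxide formation by human 12-lipoxygenase from 40 uM arachidonic acid was followed colorimetrically via ferric-xylenol orange complex, using the 573/405 nm absorbance ratio. Enzyme concentration was 150 nM, with 30 min reaction at room temperature.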
GLA inh pH 4.5 = qHTS Assay for Inhibitors of Human alpha-Galactosidase at pH 4.5; Alpha-galactosidase A (Homo sapiens), P06280; 230,000 tested, under 10 active; purified enzyme, 4-MU-alpha-Gal fluorescence, pH 4.5; AID 1467, 2008; activity change, negative = inhibition, % at 105 µM;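 also: 0% = full activity with enzyme and -100% = basal without enzyme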
PNC assembly inh = High Content Assay for Compounds that inhibit the Assembly of the Perinucleolar Compartment. 140,000 tested, 3.1% active. PC3M PTB-GFP, PNC prevalence imaging, 16 h; active compounds read low. activity change (PNC), negative = inhibition, % at 10 µM. AID 2417, 2010;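 active = readout at or below -70, meaning at least 70% loss of cells showing the perinucleolar compartment, a nuclear body marking cancer cells; inconclusive = readout between -30 and a set limit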;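 also: plate controls were DMSO wells for no effect and camptothecin positive control wells for full effect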
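Compounds are pinned in duplicate onto adhered PC3M cells stably expressing GFP-tagged PTB and incubated 16 h at 37 C. Cells are then fixed, nuclei stained with Hoechst, and PNC-positive cells counted.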
GLA spleen mod = qHTS Assay for Inhibitors and Activators of Human alpha-Galactosidase From Spleen Homogenate. Potency, µM (highest dose often 80 µM), inactives show at the highest dose activity change, negative = inhibition, hits mostly inhibitors. 240,000 tested, 0.008% active. human spleen homogenate, 4MU-alpha-Gal fluorescence, 40 min;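 also: potency is read from the fitted curve at half-maximal effect; 0% = enzyme with vehicle and -100% = no enzyme basal signal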
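Inhibition or activation of alpha-galactosidase in human spleen homogenate is scored by 4-MU fluorescence after 40 min at 37C, pH 5.0, with 1 mM substrate. AC50s come from concentration-response fitted to the Hill equation.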
Active calls of the source: *; ? = inconclusive; . = not tested or not shown; [ ] = dose if it differs, or a comment. Unless noted, calls follow the shape of the dose curve; as a rule, active = well fitted curve in the direction sought with a large enough effect; inconclusive = small, poorly fitted or top-dose-only effect, or another doubt; inactive = no such curve, though single readings can be large; an effect the other way counts as inactive or inconclusive. Unless noted, % is scaled to controls: 0 for no effect and ±100 for the full control effect.

SMILES | ALDH1A1 block | HPGD inh | 12-hLO inh | GLA inh pH 4.5 | PNC assembly inh | GLA spleen mod
CN1CCN(C(=O)/C(=C/c2ccccc2)c2ccccc2)CC1 | -0.1% | 12.6µM* | 1.3% | -0.6 | -1.0 | 2.6%
O=C(CN1C(=O)NC2(CCCCCC2)C1=O)N1CCC(Cc2ccccc2)CC1 | 22.4µM* | 0.0% | 0.8% | -5.9 | -13.1 | -3.3%
Cc1c(C(=O)N2CCCC2)sc(NC(=O)c2ccco2)c1C#N | ? | ? | 9.7% | -10.3 | 92.0 | -10.4%
Oc1ccc(N2CCN(C(=S)NCCc3ccccc3)CC2)cc1 | 11.2µM* | -13.4% | -9.5% | 5.7 | 0.9 | 2.9%
CCCOc1c(Cl)cc(/C=N/O)cc1OCC | ? | 25.1µM* | -18.9% | -9.8 | -1.0 | -2.0%
CNc1nc(-c2ccc3c(c2)CCN3S(=O)(=O)c2ccccc2)c(C)s1 | 8.91µM* | . | . | 6.7 | . | 1.2%
IC(I)I | 12.6µM* | -13.4% | -0.4% | . | . | -1.6%
Cc1ccc(S(=O)(=O)CCc2nnc(NC(=O)CCl)s2)cc1C | 1µM* | . | . | 8.8 | . | 2.2%
CCCC(=O)OCCNc1cc(SCc2ccco2)c2nonc2c1[N+](=O)[O-] | 4.47µM* | ? | -24.9% | 7.0 | 13.4 | 0.5%
Fc1ccccc1-c1nc(-c2ccccc2)oc1NC1CCCCC1 | -14.8% | -9.3% | 3.8% | 0.3 | . | -3.5%
CNC(=O)[C@H]1O[C@@H](n2cnc3c(N)ncnc32)[C@H](O)[C@@H]1O | -0.5% | . | . | . | . | -0.1%
CC1CCC(C(=O)NC(C(=O)N2CCc3ccccc3C2)C(C)C)CC1 (stereo not drawn) | -14.7% | -8.5% | -3.9% | 5.4 | 18.9 | -2.3%
CC(=O)OCC(NC(=O)C(CCCCNC(=O)OCc1ccccc1)NC(=O)OC(C)(C)C)C1OC(n2cc(C)c(=O)[nH]c2=O)C(OC(C)=O)C1OC(C)=O (stereo not drawn) | . | . | . | . | . | -17.9%
CCn1cc(C(=O)NC(=S)Nc2sc3c(c2C(=O)OC)CCCCCC3)cn1 | 2.7% | . | -1.0% | 6.3 | 38.4 | -0.7%
COc1cc(/C=C2\SC(=Nc3ccccc3)N(CCc3c[nH]c4ccccc34)C2=O)ccc1OC(C)C(=O)O (stereo not drawn) | 6.3% | ? | -1.5% | -9.8 | ? | 5.1%
COc1ccccc1N1CCN(C(CNS(=O)(=O)c2ccc(C)cc2)c2cccnc2)CC1 (stereo not drawn) | ? | -1.3% | -10.3% | 8.5 | -81.7* | 2.8%
OB(O)c1ccc(Br)cc1 | 2.7% | -3.6% | -2.0% | -3.6 | . | 1.7%
Cc1ccc(S(=O)(=O)N(CCC(=O)O)Cc2ccc(Cl)cc2)cc1 | 9.5% | -6.3% | -5.8% | 5.1 | 11.5 | -12.0%
C=C(C)C(=O)OC[C@@H]1CCC[N@+]2(C)CCCCC12 (stereo partly drawn) | -0.5% | -8.3% | . | -4.8 | . | -1.4%
Fc1ccc(-c2nc3n(c2-c2ccncc2)CCS3)cc1 | -5.9% | ? | -5.7% | -4.5 | . | -2.5%
CCOCC(=O)Nc1nc2ccc(OC)cc2s1 | 17.8µM* | -12.1% | -2.3% | -6.1 | -14.5 | -2.0%
CCOc1ccccc1N(CC(=O)Nc1ccc(S(=O)(=O)N2CCOCC2)cc1)S(=O)(=O)c1ccc(Cl)cc1 | 2.4% | -15.7% | 2.0% | -12.4 | -1.7 | -1.1%
Cc1ccc2nc3nc4ccc[nH]c4cc3c2c1 | -0.6%[13.5 µM] | . | . | . | . | 7.5%[17.5 µM]
Cc1ccc(NC(=O)C(c2ccccc2)N(C)C)cc1Cl (stereo not drawn) | 1.41µM* | . | . | -1.8 | . | -25.8%
COc1ccc(NS(=O)(=O)c2cc(C)ccc2OC)cc1OC | 10.3% | -3.4% | -4.2% | -8.3 | 20.1 | -16.5%
SMILES | ALDH1A1 block | HPGD inh | 12-hLO inh | GLA inh pH 4.5 | PNC assembly inh | GLA spleen mod
N#CCCn1c(Cl)nc2ccccc21 | -4.8% | -7.2% | -0.3% | -18.3 | -86.0* | -3.4%
CN(C)S(=O)(=O)c1cccc(NC(=S)NC(=O)C2CCCCC2)c1 | ? | -11.8% | -19.1% | -4.7 | ? | 3.5%
CN(C)CCN1C(=O)C(=O)/C(=C(/O)c2ccccc2)C1c1ccccc1F (stereo not drawn) | 17.8µM* | -16.3% | -3.5% | -10.4 | ? | 12.0%
CC(=O)C1=C(C)NC(SCC(=O)c2ccccc2)=C(C#N)C1c1ccco1 (stereo not drawn) | 20µM* | 31.6µM* | -17.9% | -1.2 | 10.8 | -6.7%
CC(C(=O)Nc1ccccc1-c1ccccc1)N1CCN(Cc2ccccc2)CC1 (stereo not drawn) | 14.1µM* | . | . | -11.7 | . | -1.6%
COc1cc2[nH]c(=S)n(C3CC3)c(=O)c2cc1OC | 28.2µM* | . | . | 5.8 | . | 13.1%
COc1ccc(C(=O)c2ccc(N3CCN(C4CC(=O)NC4=O)CC3)cc2)cc1F (stereo not drawn) | 8.91µM* | ? | -3.2% | -2.8 | 18.9 | -2.2%
COc1ccc(N2C=C3C(=O)C(C)(OC(=O)CCc4ccccc4)C(=O)C=C3C=C2c2ccc(C#N)cc2)cc1 (stereo not drawn) | 2.9%[13.5 µM] | -6.1% | 2.4%[11.4 µM] | 12.3 | . | -6.4%[17.5 µM]
O=C(Nc1ccccc1)C(=O)Nc1cccnc1 | 6.7% | . | . | 3.3 | . | -8.3%
S=c1[nH]nc(-c2cccs2)n1/N=C/c1c(Cl)cccc1Cl | 15.8µM* | . | . | -28.6 | . | 0.1%
Cc1ccc(-n2c(C)cc(C(=O)COC(=O)c3ccc[nH]c3=O)c2C)cc1 | 13.8% | -4.5% | -1.5% | -10.6 | -82.0* | -1.5%
Cc1ccc(C(=O)NC(=S)Nc2cccc(-c3nc4ccccc4s3)c2)cc1 | 11.2µM* | -8.1% | -0.5% | -2.5 | -112.5* | 0.5%
COc1ccc(C(=O)COC(=O)C2CCN(S(=O)(=O)c3cccc4cccnc34)CC2)cc1 | -3.5% | -11.5% | -0.7% | 3.9 | 32.6 | 2.0%
CCCCCCCNC1=CC(=O)CC(c2ccco2)C1 (stereo not drawn) | 25.1µM* | -9.2% | -3.3% | 4.8 | 0.5 | 1.1%
COc1cc(Cl)cc(/C=C/c2ccc3ccccc3n2)c1OC(C)=O | ? | ? | 3.0% | -7.9 | -100.8* | -1.2%
Cc1ccc(-c2csc(=Nc3cccnc3)n2CCCn2ccnc2)cc1C | ? | -9.4% | -0.8% | 0.0 | -9.6 | -1.8%
CCOc1ccc(C2C(C#N)=C(N)SC(N)=C2C#N)cc1OC | ? | 25.1µM* | -16.3% | -0.7 | ? | -18.7%
C[C@H](NC(=O)c1nc[nH]c1C(=O)N[C@@H](C)c1ccccc1)C(=O)OC(C)(C)C | 4.47µM* | . | . | 2.6 | . | 3.7%
CCCCc1nc2c(c3c1C[C@H](C)OC3)CN(C(=O)NCc1ccco1)CC2 | 5.2%[13.5 µM] | -6.0% | 2.2%[11.4 µM] | 4.5 | . | 2.4%[17.5 µM]
CCCCN(C)C(=O)c1coc(=O)c2ccccc12 | -2.8% | 22.4µM* | -5.0% | -3.0 | -0.3 | -10.7%

High-throughput results from PubChem BioAssay.
